From PubChem BioAssay (Tox21)
Records with an inconclusive call do not appear. Activity calls are given as the source filed them. Unless noted, the call rests on the fitted dose curve; in most records, active means well fitted curve in the direction sought with a large enough effect in the repeat runs; inconclusive means weak or mixed curves; inactive means no such curve, though single readings can be large; an effect the other way counts as inactive or inconclusive.

Assays:
[1] = qHTS assay to identify small molecule agonists of the sonic hedgehog signaling (Shh) pathway (AID 1259368; calls by dose curve;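 further: NIH/3T3-derived 3T3Gli1-Luc cells carrying a stable Gli1-driven firefly luciferase reporter; series mostly up to about 92 µM; nearly all actives have a fitted effect of over 15% in size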)
How it was run: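 3T3Gli1-Luc (NIH/3T3 clone, stable Gli1-Luc); 4 hr pre-incubation, then cpd in DMSO 24 hr, 37 C/5% CO2; luciferase reagent 30 min RT; luminescence.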

[2] = qHTS assay to identify small molecule antagonists of the sonic hedgehog signaling (Shh) pathway (AID 1259369; calls by dose curve; further: nearly all actives have a fitted effect of over 45% in size)
How it was run: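 3T3Gli1-Luc, conditioned-medium-stimulated, 24hr cpd, 37C/5% CO2; Gli1-driven firefly Luc luminescence after 30min RT with luciferase reagent. Cells plated 4hr before cpd.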

[3] = qHTS assay to identify small molecule agonists of the androgen receptor (AR) signaling pathway in the presence of an antagonist - cell viability counter screen (AID 1259379);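 further: MDA-kb2 human breast cancer cells carrying an MMTV luciferase reporter; series mostly up to about 92 µM; nearly all actives have a fitted effect of over 25% in size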
How it was run: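 Cells: MDA-kb2 (MMTV-luc, AR and GR elements), 3,000/well, 5 hr settle. Added: nilutamide 3.0uM final, then compounds (15 conc.). Incubation: 16 hr, 37C, no CO2. Read-out: CellTiter-Fluor, 1 hr, fluorescence.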

[4] = qHTS assay to identify small molecule antagonists of the estrogen receptor beta (ER-beta) signaling pathway - cell viability counter screen (AID 1259382); further: series mostly up to about 92 µM; nearly all actives have a fitted effect of over 55% in size
How it was run: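 Cells: ER-beta-UAS-bla HEK293T, 2,000/well, 2% CS-FBS, 6 hr settle. Cpd + E2 (1nM final), 16 hr, 37C/5% CO2. Bla FRET substrate 2 hr RT, then CellTiter-Glo 30 min RT, luminescence.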

[5] = molecular target: Estrogen receptor (Homo sapiens) (UniProt P03372); test: qHTS assay to identify small molecule agonists of the estrogen receptor alpha (ER-alpha) signaling pathway in the presence of an antagonist (AID 1259383; calls by dose curve; further: top concentration of the series differs between compounds; nearly all actives have a fitted effect of over 15% in size)
How it was run: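 VM7Luc4E2, endog. ER-alpha + 4×ERE-luc; charcoal-stripped FBS, phenol red-free, 5 d; 24hr plating; +10.0nM ICI-182,780 (final); cpds 15 conc, 22hr, 37C/5% CO2; ONE-Glo luminescence.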

[6] = qHTS assay to identify small molecule agonists or antagonists of the thyroid stimulating hormone receptor (TSHR) signaling pathway - wild type cell line counter screen (AID 1259384; calls by dose curve)
How it was run: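 Wild-type Hek293 cells, 800/well, 18 h at 37C, then compound with Ro20-1724 for 30 min RT. cAMP by HTRF (cAMP-d2/anti-cAMP cryptate), 1 h RT, fluorescence read. 15 concentrations, triplicates.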

[7] = molecular target: Progesterone receptor (Homo sapiens) (UniProt P06401); test: qHTS assay to identify small molecule agonists of the progesterone receptor (PR) signaling pathway (AID 1346784; calls by dose curve; further: nearly all actives have a fitted effect of over 30% in size)
How it was run: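 Cells (PR-UAS-bla HEK 293T, GripTite) were plated in assay medium containing 2% charcoal-stripped FBS and incubated 6 hr. Test compounds in DMSO were added for 16 hr at 37C. FRET substrate was then loaded for 2 hr at room temperature before fluorescence reading.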

[8] = molecular target: Progesterone receptor (Homo sapiens) (UniProt P06401); test: qHTS assay to identify small molecule antagonists of the progesterone receptor (PR) signaling pathway (AID 1346795; active means well fitted inhibition curve with a large enough effect in the signal ratio in the repeat runs, not every such curve was filed as active; the % refers to the signal ratio)
How it was run: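 Antagonist mode: compounds tested against 1 nM (final) promegestone stimulation in HEK293T cells expressing PR-UAS-bla reporter, 16 hr at 37C, 5% CO2; beta-lactamase activity detected via B/G FRET substrate after 2 hr at room temperature.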

[9] = qHTS assay to identify small molecule antagonists of the progesterone receptor (PR) signaling pathway - cell viability counter screen (AID 1346798); further: series mostly up to about 92 µM; nearly all actives have a fitted effect of over 50% in size
How it was run: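 Counter screen for cytotoxicity: viability of PR-UAS-bla HEK293T cells was measured with CellTiter-Glo luminescence following 16 hr compound exposure in the presence of R5020.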

[10] = qHTS assay to identify small molecule agonists of the progesterone receptor (PR) signaling pathway - cell viability counter screen (AID 1346799; calls by dose curve; further: nearly all actives have a fitted effect of over 45% in size)
How it was run: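 Cells (PR-UAS-bla HEK293T) are plated at 3,000/well in 2% charcoal-stripped FBS medium, rested 6 hr, dosed and incubated 16 hr at 37C. CellTiter-Glo is then added and luminescence measured after 30 min at room temperature.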

[11] = qHTS assay to identify small molecule antagonists of the TGF-beta/Smad signaling pathway - cell viability counter screen (AID 1346824); further: nearly all actives have a fitted effect of over 50% in size
How it was run: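 SBE-bla HEK 293T cells, incubated overnight, then compound plus 0.25 ng/mL TGF-beta1 (stock added) for 5 hr at 37 C. Viability was read in the same wells by CellTiter-Glo luminescence after 30 min at room temperature.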

[12] = qHTS assay to identify small molecule agonists of the TGF-beta/Smad signaling pathway - cell viability counter screen (AID 1346829); further: top concentration of the series differs between compounds; nearly all actives have a fitted effect of over 45% in size
How it was run: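 Compound-treated SBE-bla HEK 293T cells (5 hr, 37 C) were assessed for viability with CellTiter-Glo in parallel with the reporter read.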

[13] = qHTS assay to identify small molecule agonists of the TGF-beta/Smad signaling pathway (AID 1346859; active means well fitted activation curve with a large enough effect in the signal ratio in the repeat runs, not every such curve was filed as active; the % refers to the signal ratio; further: series mostly up to about 77 µM)
How it was run: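 Reporter line: HEK 293T with stably integrated SBE-controlled beta-lactamase. Compound exposure lasts 5 hr at 37 C and 5% CO2; substrate loading follows for 2 hr at room temperature, with emission read at 460 and 530 nm.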

[14] = molecular target: Thyrotropin-releasing hormone receptor (Homo sapiens) (UniProt P34981); test: qHTS assay to identify small molecule antagonists of the thyrotropin-releasing hormone receptor (TRHR) signaling pathway (AID 1346877; active means well fitted inhibition curve with a large enough effect in the repeat runs, not every such curve was filed as active; further: series mostly up to about 51 µM)
How it was run: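 Intracellular calcium fluorescence, read kinetically every second over 3 min, reports TRH-evoked signalling in HEK293 cells carrying TRHR. Test compounds were added 5 min ahead of a 1 nM TRH challenge.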

[15] = qHTS assay to identify small molecule agonists of the estrogen receptor beta (ER-beta) signaling pathway - cell viability counter screen (AID 1259380); further: nearly all actives have a fitted effect of over 30% in size
How it was run: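 HEK293T ER-beta-UAS-bla; 2% CS-FBS; 6 hr pre-plate, 16 hr cpd at 37C/5% CO2; LiveBLAzer read first, then CellTiter-Glo 30 min RT, luminescence.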

[16] = qHTS assay to identify small molecule agonists of the estrogen receptor alpha (ER-alpha) signaling pathway in the presence of an antagonist - cell viability counter screen (AID 1259386);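 further: series mostly up to about 92 µM; cells exposed to compounds for 22 h at 37 °C before the viability read; nearly all actives have a fitted effect of over 30% in size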
How it was run: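 VM7Luc4E2, stripped-serum pre-culture 5 d; 24hr plating; +ICI-182,780 10.0nM final; cpds 15 conc, 22hr, 37C/5% CO2; CellTiter-Fluor added at 21hr, fluorescence 1hr later.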

[17] = molecular target: Thyrotropin receptor (Homo sapiens) (UniProt P16473); test: qHTS assay to identify small molecule antagonists of the thyroid stimulating hormone receptor (TSHR) signaling pathway (AID 1259385; calls by dose curve; further: nearly all actives have a fitted effect of over 20% in size)
How it was run: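 TSHR-HEK293 cells (800/well) plated 18 h, then compounds with Ro20-1724 and TSH at 1.5 ng/mL final, 30 min at room temperature. cAMP quantified by HTRF (cAMP-d2/anti-cAMP-cryptate, 1 h); 15 concentrations in triplicate.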

[18] = molecular target: Estrogen receptor beta (Homo sapiens) (UniProt Q92731); test: qHTS assay to identify small molecule agonists of the estrogen receptor beta (ER-beta) signaling pathway (AID 1259377; active means well fitted activation curve with a large enough effect in the signal ratio in the repeat runs, not every such curve was filed as active; the % refers to the signal ratio)
How it was run: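 Agonist mode cell assay in GripTite HEK293T cells expressing an ER-beta fusion that drives beta-lactamase from an Upstream Activator Sequence; 16 hr compound exposure at 37C, then 2 h LiveBLAzer B/G FRET substrate at room temperature, fluorescence read-out.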

[19] = molecular target: Estrogen receptor beta (Homo sapiens) (UniProt Q92731); test: qHTS assay to identify small molecule antagonists of the estrogen receptor beta (ER-beta) signaling pathway (AID 1259378; active means well fitted inhibition curve with a large enough effect in the signal ratio in the repeat runs, not every such curve was filed as active; the % refers to the signal ratio)
How it was run: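 ER-beta-UAS-bla HEK293T cells in 2% charcoal-stripped FBS medium treated with compound plus 1nM final 17-beta-estradiol for 16 hr at 37C. Beta-lactamase reporter read by FRET substrate fluorescence after 2 hours at room temperature.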

[20] = molecular target: Androgen receptor (Homo sapiens) (UniProt P10275); test: qHTS assay to identify small molecule agonists of the androgen receptor (AR) signaling pathway in the presence of an antagonist (AID 1259381; calls by dose curve; further: nearly all actives have a fitted effect of over 15% in size)
How it was run: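 MDA-kb2 cells, 3,000/well, rested 5hr at 37C/0% CO2 → nilutamide 3.0uM final or buffer → compounds, 15 conc. → 16hr at 37C → ONE-Glo, 30min RT → luminescence.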

Measured: Potency

Sequence of Thyrotropin-releasing hormone receptor (Homo sapiens) (P34981 whole entry, looked up): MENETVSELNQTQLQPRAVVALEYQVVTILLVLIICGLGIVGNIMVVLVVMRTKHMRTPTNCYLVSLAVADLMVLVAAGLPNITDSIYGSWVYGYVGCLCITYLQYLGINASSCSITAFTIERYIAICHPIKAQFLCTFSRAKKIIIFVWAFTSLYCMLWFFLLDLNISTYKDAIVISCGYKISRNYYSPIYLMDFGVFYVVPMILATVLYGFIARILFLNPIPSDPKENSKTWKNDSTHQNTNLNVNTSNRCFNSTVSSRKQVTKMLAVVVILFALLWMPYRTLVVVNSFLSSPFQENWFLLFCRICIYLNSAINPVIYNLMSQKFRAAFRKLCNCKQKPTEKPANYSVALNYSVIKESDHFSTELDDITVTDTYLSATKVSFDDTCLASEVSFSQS
Sequence of Estrogen receptor beta (Homo sapiens) (Q92731 whole entry, looked up, the tested form may be a part): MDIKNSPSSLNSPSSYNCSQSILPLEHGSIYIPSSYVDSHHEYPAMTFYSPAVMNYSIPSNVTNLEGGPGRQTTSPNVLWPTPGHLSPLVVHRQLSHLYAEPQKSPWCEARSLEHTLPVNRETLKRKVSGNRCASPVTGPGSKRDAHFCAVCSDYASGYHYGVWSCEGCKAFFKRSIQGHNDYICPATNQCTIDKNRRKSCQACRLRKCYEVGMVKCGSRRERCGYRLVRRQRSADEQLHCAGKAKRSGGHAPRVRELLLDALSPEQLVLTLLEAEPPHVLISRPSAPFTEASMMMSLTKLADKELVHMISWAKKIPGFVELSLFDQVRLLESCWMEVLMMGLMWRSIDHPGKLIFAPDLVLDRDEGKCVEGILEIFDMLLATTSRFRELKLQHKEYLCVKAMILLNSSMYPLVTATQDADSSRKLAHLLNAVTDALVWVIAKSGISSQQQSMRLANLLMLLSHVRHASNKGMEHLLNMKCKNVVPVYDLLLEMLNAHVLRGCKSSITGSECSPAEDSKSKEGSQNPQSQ
Sequence of Estrogen receptor (Homo sapiens) (P03372 whole entry, looked up): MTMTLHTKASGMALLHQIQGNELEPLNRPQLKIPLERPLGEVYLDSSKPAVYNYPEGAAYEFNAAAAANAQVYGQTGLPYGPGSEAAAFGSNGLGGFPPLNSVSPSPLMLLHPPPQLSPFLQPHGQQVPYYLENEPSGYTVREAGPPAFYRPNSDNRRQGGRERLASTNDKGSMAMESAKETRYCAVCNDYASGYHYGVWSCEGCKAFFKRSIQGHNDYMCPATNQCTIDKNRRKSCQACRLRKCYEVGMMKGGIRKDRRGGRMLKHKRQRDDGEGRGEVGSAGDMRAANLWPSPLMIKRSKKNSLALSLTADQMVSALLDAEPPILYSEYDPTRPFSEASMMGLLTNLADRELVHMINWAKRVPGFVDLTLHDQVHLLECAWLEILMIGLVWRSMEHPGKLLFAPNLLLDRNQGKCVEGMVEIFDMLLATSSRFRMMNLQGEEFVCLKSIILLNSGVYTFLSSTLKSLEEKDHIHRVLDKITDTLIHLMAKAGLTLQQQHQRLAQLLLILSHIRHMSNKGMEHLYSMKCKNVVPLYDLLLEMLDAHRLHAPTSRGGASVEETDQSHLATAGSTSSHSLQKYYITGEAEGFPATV
Sequence of Thyrotropin receptor (Homo sapiens) (P16473 whole entry, looked up): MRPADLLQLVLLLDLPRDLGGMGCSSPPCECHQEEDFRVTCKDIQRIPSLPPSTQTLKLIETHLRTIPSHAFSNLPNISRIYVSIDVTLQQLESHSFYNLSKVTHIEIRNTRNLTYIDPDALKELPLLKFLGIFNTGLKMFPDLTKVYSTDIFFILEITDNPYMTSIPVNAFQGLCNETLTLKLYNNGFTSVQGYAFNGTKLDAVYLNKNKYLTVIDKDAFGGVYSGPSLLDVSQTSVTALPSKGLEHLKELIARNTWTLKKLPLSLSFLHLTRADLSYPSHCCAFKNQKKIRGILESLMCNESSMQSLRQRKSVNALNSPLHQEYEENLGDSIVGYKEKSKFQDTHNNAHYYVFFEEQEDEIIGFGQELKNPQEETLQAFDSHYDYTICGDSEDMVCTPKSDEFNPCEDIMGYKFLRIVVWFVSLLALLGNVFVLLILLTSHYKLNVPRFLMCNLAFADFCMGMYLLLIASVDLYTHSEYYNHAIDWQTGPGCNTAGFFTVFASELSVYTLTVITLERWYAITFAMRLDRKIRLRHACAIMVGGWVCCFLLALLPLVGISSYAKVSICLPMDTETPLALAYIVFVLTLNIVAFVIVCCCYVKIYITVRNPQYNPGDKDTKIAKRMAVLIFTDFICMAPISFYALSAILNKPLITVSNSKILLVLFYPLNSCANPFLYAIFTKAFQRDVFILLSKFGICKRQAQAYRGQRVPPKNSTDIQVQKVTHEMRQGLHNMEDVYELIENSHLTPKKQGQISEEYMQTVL
Sequence of Progesterone receptor (Homo sapiens) (P06401 whole entry, looked up): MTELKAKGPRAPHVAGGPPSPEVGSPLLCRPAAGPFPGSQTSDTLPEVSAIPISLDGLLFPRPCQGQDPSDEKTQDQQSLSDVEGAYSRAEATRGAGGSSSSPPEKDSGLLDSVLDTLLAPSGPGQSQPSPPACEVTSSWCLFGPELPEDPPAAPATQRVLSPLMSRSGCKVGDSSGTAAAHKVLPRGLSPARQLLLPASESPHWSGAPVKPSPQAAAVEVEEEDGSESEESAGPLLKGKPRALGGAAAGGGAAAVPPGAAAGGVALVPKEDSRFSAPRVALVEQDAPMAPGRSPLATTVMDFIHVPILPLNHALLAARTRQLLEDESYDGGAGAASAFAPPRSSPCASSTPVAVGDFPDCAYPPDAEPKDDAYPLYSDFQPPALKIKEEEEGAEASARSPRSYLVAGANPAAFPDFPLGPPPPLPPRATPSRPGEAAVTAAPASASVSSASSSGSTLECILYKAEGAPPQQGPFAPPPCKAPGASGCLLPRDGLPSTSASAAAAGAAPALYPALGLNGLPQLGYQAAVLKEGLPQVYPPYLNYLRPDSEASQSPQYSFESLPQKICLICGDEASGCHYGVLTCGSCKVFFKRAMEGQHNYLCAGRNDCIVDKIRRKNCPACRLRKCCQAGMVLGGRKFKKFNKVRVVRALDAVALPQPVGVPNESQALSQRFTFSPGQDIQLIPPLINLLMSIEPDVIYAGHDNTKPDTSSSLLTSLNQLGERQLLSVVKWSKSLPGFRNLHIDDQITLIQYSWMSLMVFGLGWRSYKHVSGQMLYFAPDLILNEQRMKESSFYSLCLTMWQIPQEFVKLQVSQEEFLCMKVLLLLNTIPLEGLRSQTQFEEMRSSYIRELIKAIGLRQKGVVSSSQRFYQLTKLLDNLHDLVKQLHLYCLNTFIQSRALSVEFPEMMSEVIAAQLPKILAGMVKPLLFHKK
Sequence of Androgen receptor (Homo sapiens) (P10275 whole entry, looked up): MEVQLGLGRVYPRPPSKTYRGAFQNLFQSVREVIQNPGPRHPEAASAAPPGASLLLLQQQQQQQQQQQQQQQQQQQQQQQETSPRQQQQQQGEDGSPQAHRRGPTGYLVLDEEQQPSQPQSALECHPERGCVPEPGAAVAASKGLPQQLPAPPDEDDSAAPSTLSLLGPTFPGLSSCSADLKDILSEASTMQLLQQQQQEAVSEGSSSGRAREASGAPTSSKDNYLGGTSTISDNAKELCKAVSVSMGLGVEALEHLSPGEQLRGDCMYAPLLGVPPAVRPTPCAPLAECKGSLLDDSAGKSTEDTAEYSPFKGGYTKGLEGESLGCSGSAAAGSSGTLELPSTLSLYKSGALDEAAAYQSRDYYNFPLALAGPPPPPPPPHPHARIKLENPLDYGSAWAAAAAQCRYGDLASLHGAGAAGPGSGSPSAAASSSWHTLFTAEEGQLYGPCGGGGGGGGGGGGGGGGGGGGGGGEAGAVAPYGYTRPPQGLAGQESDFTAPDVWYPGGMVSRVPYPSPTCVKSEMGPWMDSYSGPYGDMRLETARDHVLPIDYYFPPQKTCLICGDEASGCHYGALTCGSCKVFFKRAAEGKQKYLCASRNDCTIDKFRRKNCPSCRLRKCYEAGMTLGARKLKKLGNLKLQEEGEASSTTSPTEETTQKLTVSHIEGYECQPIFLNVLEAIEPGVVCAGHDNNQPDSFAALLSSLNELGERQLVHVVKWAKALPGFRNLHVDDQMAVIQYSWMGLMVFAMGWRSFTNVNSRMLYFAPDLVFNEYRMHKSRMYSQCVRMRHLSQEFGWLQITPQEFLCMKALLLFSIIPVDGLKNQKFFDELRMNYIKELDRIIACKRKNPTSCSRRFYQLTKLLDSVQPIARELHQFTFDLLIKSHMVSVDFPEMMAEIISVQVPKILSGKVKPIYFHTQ

CCOC(=O)c1ccc(OC(=O)CCCCCN=C(N)N)cc1
not listed: [15] | [16] | [17] | [18] | [19] | [20]
inactive: all other assays above

Cc1cc(NC(=O)C2=C(O)c3ccccc3S(=O)(=O)N2C)no1
not listed: [4] | [5] | [17] | [18] | [19] | [20]
inactive: all other assays above

CO[C@@H]1[C@@H](OC(N)=O)[C@@H](O)[C@H](Oc2ccc3c(O)c(NC(=O)c4ccc(O)c(CC=C(C)C)c4)c(=O)oc3c2C)OC1(C)C
not listed: [4] | [10] | [13] | [18] | [19] | [20]
inactive: all other assays above

Cc1ccsc1/C=C/C1=NCCCN1C
not listed: [2] | [17] | [20]
inactive: all other assays above

CCOC(=O)c1ncn2c1CN(C)C(=O)c1cc(F)ccc1-2
not listed: [3] | [7] | [14] | [18] | [19]
inactive: all other assays above

CC(=O)CCCCn1c(=O)c2c(ncn2C)n(C)c1=O
not listed: [2] | [20]
inactive: all other assays above

CN(C)c1ccc(C=O)cc1
not listed: [2] | [13] | [16] | [20]
inactive: all other assays above

C=CC(OCC)OCC
not listed: [2] | [5] | [6] | [17] | [20]
inactive: all other assays above
